Measured potencies and affinities stand elsewhere.
Assays:
[1] = system: Staphylococcus aureus; details: Concentration 32 ug.mL-1;; ASSAY_TEST Inhibition of Bacterial Growth; detection method Absorption (OD600); MEDIA CAMHB; plate type 384well; NBS; CORNING #3640; time 18 hr
[2] = system: Escherichia coli; details: Concentration 32 ug.mL-1;; ASSAY_TEST Inhibition of Bacterial Growth; detection method Absorption (OD600); MEDIA CAMHB; plate type 384well; NBS; CORNING #3640; time 18 hr

Row | Structure (SMILES) | Inhibition [1] | Inhibition [2]
1 | Cc1ccc(-c2cc3c4nn(CC(=O)Nc5cccc(C)c5C)c(=O)n4ccn3n2)cc1C | 13.1% | -0.36%
2 | COc1ccc(-c2cc3c4nn(CC(=O)Nc5cc(C)ccc5OC)c(=O)n4ccn3n2)cc1 | 1.5% | -0.57%
3 | CCOc1ccc(-n2ccn3c(SCC(=O)Nc4cc(Cl)ccc4OC)nnc3c2=O)cc1 | 6.02% | 1.04%
4 | CC(C)c1nnc2c(SCC(=O)Nc3cccc(Cl)c3)nc3ccccc3n12 | 8.54% | 0%
5 | Cc1ccc(-c2cc3c4nnc(SCC(=O)Nc5ccc(C#N)cc5)n4ccn3n2)cc1 | -4.94% | -8.26%
6 | CC(C)CCn1c(=O)c2ccc(C(=O)NC3CCCC3)cc2n2c(=O)n(CC#N)nc12 | 11.46% | 0.05%
7 | COc1ccccc1NC(=O)Cn1nc2n(CCCOC(C)C)c(=O)c3ccccc3n2c1=O | 11.96% | 2.24%
8 | Cc1cc(C)c(C(=O)CSc2nnc3c(=O)n(-c4ccc(F)cc4)ccn23)cc1C | 6.25% | -5.27%
9 | CCOc1ccc(NC(=O)Cn2c(=O)c3nnc(C(C)C)n3c3ccccc32)cc1 | 13.61% | 5.76%
10 | CCCNC(=O)Cn1nc2n(Cc3cccs3)c(=O)c3sccc3n2c1=O | 6.83% | -4.01%
11 | CCCCOc1ccc(-c2cc3c4nnc(SCC(=O)Nc5cccc(C)c5C)n4ccn3n2)cc1 | -5.45% | -19.34%
12 | O=S(=O)(c1cccn2cnnc12)N(Cc1ccc(F)cc1)c1ccc(F)c(F)c1 | 8.71% | -1.75%
13 | COc1ccccc1NC(=O)Cn1c(=O)c2nnc(C(C)C)n2c2ccccc21 | 22.81% | -0.08%
14 | CCCCc1ccc(NC(=O)Cn2nc3c(Sc4ccccc4)nccn3c2=O)cc1 | 4.84% | -9.71%
15 | CCCn1c(=O)c2sccc2n2c(=O)n(CC(=O)c3cccc(OC)c3)nc12 | 2.99% | -2.97%
16 | COc1ccc(Cl)cc1NC(=O)Cn1nc2ccc(Sc3ccccc3)nn2c1=O | -3.52% | -9.25%
17 | COc1ccc(NC(=O)Cn2nc3c(SCc4ccc(Cl)cc4)nccn3c2=O)cc1OC | 6.14% | -6.36%
18 | COc1ccc(NC(=O)Cn2nc3c(SCc4ccc(Cl)cc4)nccn3c2=O)cc1 | 4.07% | -0.18%
19 | Cc1ccc(Cl)cc1NC(=O)Cn1c(=O)c2nnc(C(C)C)n2c2ccccc21 | 2.92% | -2.02%
20 | Cc1ccc(NC(=O)Cn2nc3c(SC4CCCCC4)nccn3c2=O)cc1F | 10.42% | -1.05%
21 | Cc1ccc(C)c(Cn2nc3n(CCC(C)C)c(=O)c4sccc4n3c2=O)c1 | 8.96% | 1.02%
22 | COc1ccc(NC(=O)Cn2nc3c(SC4CCCCC4)nccn3c2=O)cc1 | -2.9% | -3.75%
23 | COc1ccc(NC(=O)CSc2nnc3c(=O)n(-c4ccccc4)ccn23)cc1OC | 9.52% | -7.32%
24 | Cc1cc2nn(CC(=O)Nc3ccc(F)cc3Cl)c(=O)n2c(Nc2ccc(F)cc2)n1 | 4.61% | -0.12%

Row | Structure (SMILES) | Inhibition [1] | Inhibition [2]
25 | COc1ccc(-c2cc3c4nn(CC(=O)Nc5cccc(C)c5)c(=O)n4ccn3n2)cc1 | 1.22% | -1.93%
26 | COc1ccc(NC(=O)c2ccc3nn(CC(=O)Nc4ccc(C)c(F)c4)c(=O)n3c2)cc1 | 8.14% | -7.69%
27 | COc1cccc(CNC(=O)Cn2nc3c4cc(-c5cc(C)ccc5C)nn4ccn3c2=O)c1OC | 2.74% | -0.3%
28 | CCCCN(C)c1ccc2nnc(CCc3nc(-c4cccc(Br)c4)no3)n2n1 | 7.62% | -1.77%
29 | O=C(Cn1nc2nc(Nc3ccc(F)cc3)ccn2c1=O)NCC1CCCO1 (configuration not stated) | 2.52% | -9.11%
30 | O=C(Cn1nc2ccc(-c3ccc(Cl)cc3)nn2c1=O)N1CCN(c2ccccc2F)CC1 | 9.33% | -0.1%
31 | O=c1c2nn(Cc3ccc([N+](=O)[O-])cc3)c(=O)n2ccn1-c1ccccc1 | 12.75% | -1.5%
32 | Cc1ccc(Nc2cc(C)n3c(=O)n(Cc4cc(=O)n5ccccc5n4)nc3n2)cc1F | 9.94% | -6.14%
33 | CCOc1ccc(NC(=O)Cn2nc3c4cc(-c5ccc(C)cc5)nn4ccn3c2=O)cc1 | 9.82% | 2.19%
34 | O=C(Cn1nc2ccc(-c3ccc(Cl)cc3)nn2c1=O)N1CCN(c2ccc(F)cc2)CC1 | 4.1% | -5.18%
35 | Cc1ccc(-c2ccc3nn(Cc4ccc5c(c4)OCO5)c(=O)n3n2)cc1C | -7.66% | -8.33%
36 | Cc1cccc(C)c1NC(=O)Cn1nc2c(N3CCSCC3)nc3ccccc3n2c1=O | -9.27% | -7.41%
37 | COc1ccccc1Cn1c(=O)c2sccc2n2c(=O)n(Cc3c(F)cccc3Cl)nc12 | 3.95% | 0.18%
38 | CCOC(=O)c1ccc(NC(=O)Cn2nc3c(Oc4ccccc4)nccn3c2=O)cc1 | -0.24% | -4.26%
39 | CCOc1ccccc1NC(=O)Cn1nc2c(SC3CCCCC3)nccn2c1=O | 3% | -8.56%
40 | CC(C)c1nnc2c(=O)n(CC(=O)Nc3cc(Cl)ccc3Cl)c3ccccc3n12 | 3.75% | 5.3%
41 | COc1ccccc1-n1ccn2c(SCC(=O)Nc3ccc(C)c(F)c3)nnc2c1=O | 12% | -1.35%
42 | Cc1cc(C)cc(Nc2nc(C)cc3nn(CC(=O)Nc4cccc(Cl)c4)c(=O)n23)c1 | 6.53% | -7.17%
43 | COc1cccc(CNC(=O)CSc2nnc3ccc(C(=O)Nc4cccc(F)c4)cn23)c1 | 9.49% | -5.27%
44 | O=C(CSc1nnc2c(=O)n(-c3ccccc3)ccn12)NCc1ccc(Cl)cc1 | 9.66% | -0.23%
45 | COc1ccc(OC)c(NC(=O)Cn2nc3c4c5c(sc4ncn3c2=O)CCCC5)c1 | 3.15% | -1.54%
46 | COc1ccc(OC)c(NC(=O)Cn2nc3ccc(-c4ccc(Cl)cc4)nn3c2=O)c1 | 10.25% | -2.3%
47 | COc1ccc(-c2cc3c4nn(CC(=O)NCc5ccc(Cl)cc5)c(=O)n4ccn3n2)cc1 | 12.72% | 5.93%
48 | O=C(Cn1nc2ccc(-c3ccc(Cl)cc3)nn2c1=O)N1CCN(c2ccccc2)CC1 | -1.88% | -5.05%

Row | Structure (SMILES) | Inhibition [1] | Inhibition [2]
49 | Cc1ccc(CNC(=O)CSc2nnc3c4cc(-c5ccc(C)cc5)nn4ccn23)cc1 | 9.17% | 0.59%
50 | CCOC(=O)c1ccc(NC(=O)Cn2nc3c4sc(N5CCCC5)nc4ncn3c2=O)cc1 | 6.07% | -11.73%
51 | CCCCn1c(=O)c2sccc2n2c(=O)n(CC(=O)c3ccc(OC)cc3)nc12 | 3.9% | 0.74%
52 | O=c1c2sccc2n2c(SCc3cccc(C(F)(F)F)c3)nnc2n1Cc1cccs1 | 3.6% | -11.21%
53 | CCCCc1ccc(NC(=O)Cn2c(=O)c3nnc(C(C)C)n3c3ccccc32)cc1 | 13.14% | 1.92%
54 | CCCCc1ccc(NC(=O)CSc2nc3ccccc3n3c(CC)nnc23)cc1 | 10.38% | -2.23%
55 | CCOc1ccccc1NC(=O)Cn1nc2c(Sc3ccc(C)cc3C)nccn2c1=O | 2.42% | 0%
56 | COc1cc(OC)c(NC(=O)Cn2nc3c(Oc4ccccc4)nccn3c2=O)cc1Cl | -15.01% | -15.59%
57 | CC(C)Cn1c(=O)c2ccc(C(=O)NC3CCCC3)cc2n2c(=O)n(CC(=O)NC3CCCCC3)nc12 | -0.85% | -0.58%
58 | COC(=O)c1cccc(NC(=O)Cn2nc3c(N4CCCCCC4)nccn3c2=O)c1 | -4.81% | -10.52%
59 | COc1cc(OC)c(NC(=O)Cn2nc3ccc(-c4ccc(C)c(C)c4)nn3c2=O)cc1Cl | 2.47% | -7.33%
60 | Cc1c(Cl)cccc1-n1ccn2c(SCC(=O)c3c[nH]c4ccccc34)nnc2c1=O | -2.75% | -4.84%
61 | Cc1nnc2c(SCC(=O)Nc3cccc(Br)c3)nc3ccccc3n12 | -13.66% | -1.77%
62 | COc1ccc(N(Cc2ccc(Cl)cc2)S(=O)(=O)c2ccc3nncn3c2)cc1 | -6.81% | -4.15%
63 | Cc1cccc(NC(=O)CSc2nnc3ccc(C(=O)Nc4cccc(F)c4)cn23)c1C | 10.8% | -1.92%
64 | C=Cc1ccc(CN(c2cccc(F)c2)S(=O)(=O)c2ccc3nnc(C)n3c2)cc1 | 2.75% | -8.1%
65 | CSc1ccc(CNC(=O)Cn2nc3c(N4CCN(c5ccccc5)CC4)nccn3c2=O)cc1 | 15.59% | 0.69%
66 | COc1ccc(CNC(=O)Cn2nc3c(Oc4ccccc4C)nccn3c2=O)cc1 | 1.68% | -7.69%
67 | COc1cccc(NC(=O)Cn2nc3c(Oc4ccccc4)nccn3c2=O)c1 | 0.03% | -5.32%
68 | O=C(Cn1nc2c3cc(-c4ccccc4)nn3ccn2c1=O)N1CCN(c2ccccc2F)CC1 | 4.61% | -0.58%
69 | Cc1cccc(C)c1NC(=O)Cn1nc2c3cc(-c4ccc(Cl)cc4)nn3ccn2c1=O | -1.34% | -1.58%
70 | CC(C)c1nnc2c(SCC(=O)Nc3ccc(Cl)cc3C(F)(F)F)nc3ccccc3n12 | 2.01% | -15.72%
71 | CCc1nnc2c(S(=O)(=O)N(Cc3ccc(F)cc3)c3ccc(Cl)cc3)cccn12 | 8.89% | -2.23%
